We go through 63 compounds from PubChem BioAssay AID602481 (Broad Institute, 2012).

Several values for one entry are separate records, joined by “and”; a condition that tells them apart may be missing. Equal entries are not always repeated. The whole screen tested about 360,000 compounds, of which about 340 (0.094%) were called active. No stated cut-off is given here; in the data, active means inhibition above about 40%; inconclusive means no clear call, values can overlap the other calls; inactive means below that. Many of the other results were omitted from the sample, so actives are more common in it than they were. Where a structure was tested more than once in an assay, its records may differ in their call.

The test system of this test is 7,8-diaminopelargonic acid synthase BioA (Mycobacterium tuberculosis). As to the kind of experiment: M. tuberculosis BioA enzyme inhibitors, primary screen, biochemical, plate reader, single point, HTS (AID 602481). The following applies: purified M. tuberculosis BioA enzyme, at 9.99 µM, stronger effect = higher value.
As for `COCCNC(=O)C[C@H]1C=C[C@@H](NS(=O)(=O)c2ccc(C)cc2)[C@@H](CO)O1`, the inhibition is -2.72% (inactive).

`O=C(Nc1cccc(Cl)c1)N1C[C@@H]2[C@H](c3ccccc31)[C@H](CO)N2Cc1ccncc1`: the inhibition is -5.5% (inactive).

Take `O=C(C[C@@H]1CC[C@@H]2[C@H](COC[C@H](O)CN2S(=O)(=O)c2ccc(Oc3ccccc3)cc2)O1)NCCN1CCCCC1`: the inhibition is 9.19% (inactive).

In the case of `COc1c(C=O)c(CCN(C)C(=O)c2ccc(F)cc2)cc2c1OCO2`, the inhibition was 48.4% (active).

Consider `O=C(Nc1ccc2c(c1)OCO2)N[C@H]1CC[C@H](CCNC(=O)C2CCC2)O[C@@H]1CO`, for which the inhibition is 5.56% (inactive).

Regarding `CN(C)c1ccc2c(c1)[C@H]1C[C@H](CC(=O)NCc3ccc(Cl)cc3)O[C@H](CO)[C@H]1O2`, the inhibition was 0.352% (inactive).

As to `C[C@H](CO)N1C[C@H](C)[C@@H](CN(C)S(=O)(=O)c2cn(C)cn2)Oc2c(NC(=O)C3CC3)cccc2C1=O`, the inhibition is -1.33% (inactive).

In the case of `CO[C@H](CN(C)S(=O)(=O)c1ccc(Cl)cc1)[C@@H](C)CN(Cc1ccccc1Cl)[C@H](C)CO`, the inhibition was -0.783% (inactive).

Take `COc1ccc(NC(=O)N(C)C[C@H]2OCCCC[C@H](C)Oc3ccc(NC(=O)c4ccncc4)cc3C(=O)N([C@H](C)CO)C[C@@H]2C)cc1`: the inhibition is -0.437% (inactive).

On to `Cc1noc(C)c1NC(=O)N(C)C[C@H]1Oc2ccc(NC(=O)Nc3ccc(C(F)(F)F)cc3)cc2CC(=O)N([C@@H](C)CO)C[C@@H]1C`, for which the inhibition is -2.44% (inactive).

In the case of `CC1(C)CC(=O)C=C(c2ccc3ncccc3c2)C1`, the inhibition is 64.2% (active).

Regarding `Cc1cc(=O)oc2c(C)c(OC(C)C(=O)NC3CCN(Cc4ccccc4)CC3)ccc12` (stereo not drawn), the inhibition was -3.72% (inactive).

For the compound `O=C(Nc1cccc(F)c1)N1CCCCN2[C@H](CO)[C@H](c3ccc(C#CC4CC4)cc3)[C@@H]2C1`, the inhibition was 10.9% (inactive).

On to `COc1ccc(NC(=O)Nc2ccc3c(c2)[C@H]2C[C@H](CC(=O)NC4CCCCC4)O[C@H](CO)[C@H]2O3)cc1`, for which the inhibition is 0.43% (inactive).

`O=C(C[C@@H]1CC[C@@H]2[C@H](COC[C@@H](O)CN2S(=O)(=O)c2cccc(Cl)c2)O1)N1CCOCC1`: the inhibition was 0.133% (inactive).

Regarding `Cc1ccc(S(=O)(=O)N[C@H]2C=C[C@@H](CC(=O)NCCc3ccncc3)O[C@@H]2CO)cc1`, the inhibition is 2.21% (inactive).

On to `O=C(Cn1ncc2c3ccccc3n(Cc3ccccc3)c2c1=O)NCc1ccccn1`, for which the inhibition was -3.36% (inactive).

Consider `CN(C)C(=O)C[C@H]1C=C[C@@H](NC(=O)c2ccc(F)cc2)[C@@H](CO)O1`, for which the inhibition was -0.406% (inactive).

For the compound `O=C(C1CCCC1)N1[C@H](CO)[C@@H]2c3ccccc3N(S(=O)(=O)c3ccccc3)C[C@@H]21`, the inhibition is 6.11% (inactive).

As for `CCCNC(=O)N1C[C@H](C)[C@H](OC)CN(C)C(=O)c2cc(NC(=O)CC)ccc2OC[C@H]1C`, the inhibition was 0.679% (inactive).

With `Cc1ccc(Cn2c(C)c3cnn(CC(=O)NCc4ccccn4)c(=O)c3c2C)cc1`, the inhibition is 8.47% (inactive).

On to `C[C@H]1CN([C@@H](C)CO)C(=O)CCCn2cc(nn2)CO[C@H]1CN(C)C(=O)Nc1cccc(C(F)(F)F)c1`, for which the inhibition was -3.91% (inactive).

As for `CC(C)NC(=O)N1[C@@H]2CN(C(=O)C3CCCCC3)c3ccccc3[C@@H]2[C@@H]1CO`, the inhibition was -4.4% (inactive).

Regarding `O=c1oc2c(CN3CCCCC3)c(O)ccc2c2c1CCCCC2`, the inhibition was 16.6% (inactive).

For the compound `O=C(c1ccccc1)N1CC[C@H]2[C@H](CO)Nc3ccc(-c4ccc(F)cc4)cc3[C@H]21`, the inhibition is -4.36% (inactive).

For the compound `CC1(C)CC(=O)C=C(c2ccc(Cl)c(C(F)(F)F)c2)C1`, the inhibition is -0.352% (inactive).

Take `O=C(CSc1ncn[nH]1)Nc1ccnc2ccccc12`: the inhibition was 1.08% (inactive).

Turning to `O=C(Cc1ccccc1)N1C[C@H]2[C@@H](c3ccccc31)[C@H](CO)N2C(=O)C1CCOCC1`, the inhibition is -4.05% (inactive).

`CC(C)(C)C1CCc2c(sc3nc(SCC(N)=O)nc(N)c23)C1` (stereo not drawn): the inhibition was 7.83% (inactive).

Consider `CCCN1C[C@H](C)[C@@H](OC)CN(C)C(=O)c2ccc(NC(=O)c3cnccn3)cc2OC[C@H]1C`, for which the inhibition was -1.47% (inactive).

For the compound `CC(=O)OCC(=O)C1(O)CCC2C3CC(C)C4=CC(=O)CCC4(C)C3C(O)CC21C` (stereo not drawn), the inhibition was -0.825% (inactive).

On to `Cc1ccc(S(=O)(=O)Nc2cccc3c2O[C@@H](CN(C)S(=O)(=O)c2cccs2)[C@@H](C)CN([C@@H](C)CO)C3=O)cc1`, for which the inhibition is 1.64% (inactive).

As to `CC(C)CC#Cc1ccc2c(c1)O[C@H](CN(C)Cc1ccccc1F)[C@@H](C)CN([C@@H](C)CO)S2(=O)=O`, the inhibition is 0.76% (inactive).

Regarding `C[C@]12CCC(=O)C=C1C=CC1C2CC[C@@]2(C)C1CC[C@@]21CCC(=O)O1` (stereo partly drawn), the inhibition is 19.6% (inactive).

On to `Cc1ccccc1S(=O)(=O)N1[C@H](C#N)[C@H](c2ccccc2)[C@@H]1CO`, for which the inhibition is -0.99% (inactive).

Turning to `C[C@H]1CN([C@@H](C)CO)C(=O)CCCn2nncc2CO[C@H]1CN(C)Cc1cccc(C(=O)O)c1`, the inhibition was -5.89% (inactive).

For `CN(C)CC(=O)N1CCCCN2[C@@H](CO)[C@H](c3ccc(-c4cccnc4)cc3)[C@@H]2C1`, the inhibition was 0.035% (inactive).

Take `CN1c2ccc(-c3ccccc3)cc2[C@H]2[C@H](CCN2C(=O)Cc2ccccn2)[C@H]1CO`: the inhibition was 50.1% (active).

For the compound `C[C@H](CO)N1C[C@H](C)[C@@H](CN(C)C)Oc2ccc(NS(=O)(=O)c3cccs3)cc2C1=O`, the inhibition is 2.81% (inactive).

Consider `CC(C)NC(=O)N(C)C[C@H]1Oc2c(NS(=O)(=O)c3ccc(Cl)cc3)cccc2C(=O)N([C@@H](C)CO)C[C@H]1C`, for which the inhibition was -1.39% (inactive).

Turning to `CN1c2ccc(C3=CCCCC3)cc2[C@@H]2[C@@H](CCN2S(=O)(=O)c2ccccc2F)[C@H]1CO`, the inhibition was -2.02% (inactive).

For the compound `Cc1nc2c(-c3ccc(F)cc3)c(C)nn2c(C)c1CCC(=O)NCc1ccco1`, the inhibition is -0.947% (inactive).

On to `Cc1noc(C)c1NC(=O)Nc1ccc2c(c1)CC(=O)N([C@@H](C)CO)C[C@H](C)[C@H](CN(C)S(=O)(=O)c1c(C)noc1C)O2`, for which the inhibition was 1.52% (inactive).

With `Cc1ccc(S(=O)(=O)N(C)C[C@@H]2Oc3ccc(NS(=O)(=O)c4ccc(F)cc4)cc3CC(=O)N([C@@H](C)CO)C[C@H]2C)cc1`, the inhibition is 2.21% (inactive).

On to `C[C@@H]1CN([C@@H](C)CO)C(=O)c2c(c3ccccc3n2C)-c2ccccc2CO[C@H]1CN(C)Cc1cccc(C(=O)O)c1`, for which the inhibition is -1.04% (inactive).

For `CCC(=O)Nc1ccc2c(c1)C(=O)N(C)C[C@H](OC)[C@H](C)CN(C(=O)C1CCC1)[C@@H](C)CO2`, the inhibition is 1.3% (inactive).

`CC1CC(C)CN(C(=O)CSc2nnc(CSc3ncccn3)n2C)C1` (stereo not drawn): the inhibition was 0.828% (inactive).

Consider `COc1ccc(S(=O)(=O)N2C[C@@H](O)COC[C@H]3O[C@@H](CC(=O)NCCN4CCCCC4)CC[C@@H]32)cc1`, for which the inhibition was -1.77% (inactive).

Consider `CC(=NNC(=O)c1ccncc1)c1ccc(Cl)c(Cl)c1`, for which the inhibition is -0.685% (inactive).

For `C[C@H](CO)N1C[C@H](C)[C@@H](CN(C)S(=O)(=O)c2ccccc2)OCCCC[C@H](C)Oc2ccc(NC(=O)NC3CCCCC3)cc2C1=O`, the inhibition is -0.429% (inactive).

Consider `CCCOc1cccc(C(=O)Nc2nnn(CCC)n2)c1`, for which the inhibition is -3.8% (inactive).

As to `O=C(C[C@H]1C[C@H]2c3cc(NC(=O)Nc4ccc(F)cc4)ccc3O[C@H]2[C@@H](CO)O1)NCC1CC1`, the inhibition is 0.529% (inactive).

Regarding `CO[C@H]1CN(C)C(=O)c2ccc(NC(C)=O)cc2OC[C@@H](C)NC[C@H]1C`, the inhibition is -1.23% (inactive).

Take `CCCNC(=O)Nc1ccc2c(c1)C(=O)N(C)C[C@@H](OC)[C@@H](C)CN(C)[C@@H](C)CO2`: the inhibition is -0.7% (inactive).

As to `CO[C@H]1CN(C)C(=O)c2ccc(NC(=O)c3cccc(Oc4ccccc4)c3)cc2OC[C@@H](C)NC[C@H]1C`, the inhibition was 2.28% (inactive).

As for `CO[C@@H](CN(C)C(=O)c1ccc2c(c1)OCO2)[C@@H](C)CN([C@H](C)CO)S(=O)(=O)c1ccccc1`, the inhibition was 3.78% (inactive).

Consider `CCC(CO)Oc1cc(NC(=O)c2cccc(F)c2)c2ncn(C(C)C)c2c1` (stereo not drawn), for which the inhibition was 20.8% (inactive) and 67.8% (active).

`CN1c2ccc(-c3ccccc3F)cc2[C@H]2[C@H](CCN2C(=O)Cc2ccccn2)[C@H]1CO`: the inhibition was 6.26% (inactive).

As for `O=C(NCCN1CCCC1)[C@@H]1N[C@@H]2c3ccc(-c4ccccc4)c(=O)n3C[C@@H]2[C@H]1CO`, the inhibition was -0.384% (inactive).

For `C[C@H](O)C#Cc1ccc([C@@H]2[C@@H](CO)N3CCCCN(C(=O)c4ccc(F)cc4)C[C@H]23)cc1`, the inhibition is 8.06% (inactive).

`C[C@H](CO)N1C[C@H](C)[C@H](CN(C)C(=O)Nc2ccc(F)cc2)OCCCC[C@H](C)Oc2ccc(NC(=O)CCC(F)(F)F)cc2C1=O`: the inhibition is -0.385% (inactive).

Take `Cc1ccc(S(=O)(=O)N(C)C[C@@H]2Oc3c(NC(=O)C4CC4)cccc3C(=O)N([C@H](C)CO)C[C@H]2C)cc1`: the inhibition was -0.505% (inactive).

Take `CN1CCC(=NNC(=O)c2ccc(N(Cc3ccc(Cl)cc3)S(C)(=O)=O)cc2)CC1`: the inhibition was -0.516% (inactive).

As a reminder, the inhibition is the drop in the measured response relative to a control, in per cent.
